# “And” between values parts separate entries of the source, which are not always exact repeats. Equal entries are not always repeated. Records with an inconclusive call do not appear. For some assays here: Potency and affinity values are given separately. The source made the active and inactive calls.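 The calls were made as follows, unless noted: active = at least 20% inhibition of 6-phosphogluconate dehydrogenase activity; inactive = the rest.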
# Experiments:
# [1] = molecular target: 6-phosphogluconate dehydrogenase, decarboxylating (Homo sapiens) (UniProt P52209); assay: 6PGD enzyme inhibitors, primary screen, biochemical, human, recombinant enzyme, NADPH absorbance (AID 1159550); details: recombinant 6PGD, NADPH absorbance 341 nm; at 10 µM; stronger effect = higher value
# 6-phosphogluconate dehydrogenase, decarboxylating (Homo sapiens), sequence (P52209 whole entry, looked up): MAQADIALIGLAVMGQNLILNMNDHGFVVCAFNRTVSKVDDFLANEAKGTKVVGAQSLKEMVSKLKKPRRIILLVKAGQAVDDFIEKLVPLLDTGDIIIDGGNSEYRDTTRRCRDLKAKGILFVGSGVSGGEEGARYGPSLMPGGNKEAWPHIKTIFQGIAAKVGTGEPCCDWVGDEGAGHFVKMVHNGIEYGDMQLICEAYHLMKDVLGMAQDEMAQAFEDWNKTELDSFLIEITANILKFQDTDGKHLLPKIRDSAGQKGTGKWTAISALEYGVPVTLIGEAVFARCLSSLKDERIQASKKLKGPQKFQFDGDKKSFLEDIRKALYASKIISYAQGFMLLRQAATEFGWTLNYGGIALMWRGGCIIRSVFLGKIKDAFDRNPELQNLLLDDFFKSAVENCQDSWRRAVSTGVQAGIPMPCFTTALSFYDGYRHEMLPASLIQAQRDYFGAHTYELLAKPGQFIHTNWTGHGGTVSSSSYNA
# [2] = test system: Aerobactin synthetase IucA (Klebsiella pneumoniae hvKP1); assay: Biochemical IucA enzyme inhibition primary screen of the Spectrum library (AID 1346200; call rule not given here;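 also: 100% = wells without compound and 0% = wells lacking enzyme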); details: malachite green pyrophosphate, A620, at 8 µM, stronger effect = lower value
# [3] = molecular target: Mitogen-activated protein kinase 7 (Homo sapiens) (UniProt Q13164); assay: ERK5 transactivation activators in reporter cells, primary screen, cell-based, HTS (AID 1508626;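 active = luciferase signal above three times the same-plate solvent-only control wells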;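 also: luciferase driven by Gal4-ERK5 fusion binding five Gal4 sites before minimal TATA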); details: HeLa Gal4-ERK5 transactivation, 18 h, at 5 µM, stronger effect = higher value
# Mitogen-activated protein kinase 7 (Homo sapiens), sequence (Q13164 whole entry, looked up, the tested form may be a part): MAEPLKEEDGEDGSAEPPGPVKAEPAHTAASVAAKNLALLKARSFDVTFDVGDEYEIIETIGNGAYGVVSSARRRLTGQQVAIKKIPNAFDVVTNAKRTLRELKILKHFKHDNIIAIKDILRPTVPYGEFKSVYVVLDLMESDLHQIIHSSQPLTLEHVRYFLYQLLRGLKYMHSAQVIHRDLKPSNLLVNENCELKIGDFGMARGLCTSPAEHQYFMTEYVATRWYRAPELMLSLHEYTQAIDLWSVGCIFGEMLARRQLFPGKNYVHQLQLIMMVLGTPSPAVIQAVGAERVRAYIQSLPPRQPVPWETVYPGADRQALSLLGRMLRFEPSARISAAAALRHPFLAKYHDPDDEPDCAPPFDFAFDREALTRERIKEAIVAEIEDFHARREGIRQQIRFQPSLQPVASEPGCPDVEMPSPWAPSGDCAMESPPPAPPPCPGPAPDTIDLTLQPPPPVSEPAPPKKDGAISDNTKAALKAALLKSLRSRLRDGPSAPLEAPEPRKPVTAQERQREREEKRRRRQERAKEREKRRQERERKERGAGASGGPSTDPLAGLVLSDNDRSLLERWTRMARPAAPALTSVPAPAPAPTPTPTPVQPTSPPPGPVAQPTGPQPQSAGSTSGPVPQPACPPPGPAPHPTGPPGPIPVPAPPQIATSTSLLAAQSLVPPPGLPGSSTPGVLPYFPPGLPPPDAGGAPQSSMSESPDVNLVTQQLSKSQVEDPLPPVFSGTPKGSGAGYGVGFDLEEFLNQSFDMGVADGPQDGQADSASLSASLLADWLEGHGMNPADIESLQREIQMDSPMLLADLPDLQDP
# [4] = polyglutamine-triggered caspase-3 activation inhibitors, cell-based (AID 1583); details: polyglutamine-induced caspase-3 activation, cell assay; stronger effect = higher value;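 tested at 10 µM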
# [5] = suppressors of polyQ aggregation in yeast, 75Q-TubU reporter (AID 1593); details: Yeast 75Q polyglutamine aggregation reporter
# [6] = rescue of polyQ-huntingtin neuronal dysfunction in worms, whole organism, C. elegans mechanosensory neurons, N-terminal huntingtin (AID 1599); details: touch response, stronger effect = higher value
# [7] = inhibitors of mitochondrial cytochrome c release, biochemical, purified mitochondria (AID 1603); details: stronger effect = lower value;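 also: mouse liver mitochondria challenged with calcium chloride; signal normalized to the plate average as 100%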
# [8] = inhibitors of polyQ protein aggregation (AID 1604); details: polyglutamine-induced protein aggregation inhibition assay; stronger effect = higher value; tested at 2.5 µM
# [9] = enhancers of glutamate uptake in motor neurons, MN-1 cell line (AID 1612); details: MN-1 motor neuron cells, stronger effect = higher value;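 also: tested at 1 µM final; 0% = mean of DMSO vehicle wells on each plate; positive means more glutamate uptake than control and negative means less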
# [10] = reducers of polyQ inclusions in PC12 cells, cell-based, NGF-treated PC12, GFPQ80 (AID 1614); details: PC12 NGF-treated GFP-polyQ80 inclusion reduction;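 also: lower means fewer inclusions and 0 means no inclusions at all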
# [11] = suppressors of polyglutamine aggregation in yeast, 75Q-TubH (AID 1616); details: S. cerevisiae 75Q-TubH polyglutamine aggregation suppression; stronger effect = higher value
# [12] = liver-stage malaria parasite growth inhibition, primary screen, cell-based, HepG2, luciferase luminescence, HepG2 viability (AID 624349; in the data active = parasite load remaining mostly below about 12%, no sharp cut-off; inactive = mostly above about 10%;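 also: 100% = mean of DMSO negative control wells on the same plate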); details: P. berghei liver stage in HepG2, luciferase luminescence, concentration not given here; parasite load remaining: stronger effect = lower value; viability: measured here: HepG2 viability without parasites
# [13] = sensitizers of A549 cells to miR-34 induction, primary screen, imaging, A549 dox-inducible miR-34, nuclei and caspase counts (AID 1347080;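 active = compounds whose cell count with miR-34 switched on is under 0.7 times the count with it off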); details: A549 miR-34 inducible, Hoechst nuclei count, 48 h
# [14] = survival rescue of mitochondrial mutant cells in low glucose, primary screen, MELAS cybrids, Rieske KO mouse fibroblasts, CellTiter-Glo (AID 1508586;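 active = mean z-score across replicates of 1.96 or higher in either the MELAS or the Rieske mutant cell line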;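 also: z relative to plate mean and SD of compound and empty wells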)
# [15] = molecular target: Huntingtin (Homo sapiens) (UniProt P42858); assay: inhibitors of mutant Htt aggregation in vitro, dose response, QA1 (AID 1584); details: in vitro mutant huntingtin aggregation assay; confirmation test; at 10 µM; stronger effect = lower value
# [16] = inhibitors of polyQ aggregate elongation, biochemical, solid-phase synthetic aggregates, QA3 (AID 1585; call rule not given here); details: biotin-polyQ incorporation; EC50: measured here: elongation inhibition potency; inhibition: at 100 µM, stronger effect = higher value
# [17] = protection against mutant huntingtin cytotoxicity, PC12 cells, LDH release (AID 1610); details: PC12 mutant huntingtin toxicity, final LDH at 4 uM, stronger effect = lower value
# [18] = growth inhibition of DIPG glioma cells, dose response, cell-based, SU-DIPG-XVII, MIPE5.0, CellTiter-Glo, qHTS (AID 1347060; cut-off not given, nearly all actives have AC50 up to about 26 µM;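 also: cells exposed to compound for 48 hours before viability readout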); details: SU-DIPG-XVII viability, CellTiter-Glo ATP luminescence
# [19] = growth inhibition of DIPG glioma cells, dose response, cell-based, SU-DIPG-XIII, MIPE5.0, CellTiter-Glo, qHTS (AID 1347064; cut-off not given, nearly all actives have AC50 up to about 23 µM;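 also: cells exposed to compound for 48 hours before the viability read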); details: SU-DIPG-XIII viability, CellTiter-Glo ATP luminescence
# [20] = viability loss in pontine glioma line – cell-based, SU-DIPG-XXV, MIPE5.0, CellTiter-Glo, qHTS, dose response (AID 1347065; cut-off not given, nearly all actives have AC50 up to about 26 µM;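 also: cells exposed to compound for 48 hours before ATP readout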); details: CellTiter-Glo ATP luminescence
# [21] = JHH-DIPG-1 glioma cell viability, MIPE5.0 library, CellTiter-Glo luminescence, qHTS (AID 1347067; cut-off not given, nearly all actives have AC50 up to about 26 µM;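 also: cells exposed to compound for 48 hours before readout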); details: JHH-DIPG-1 glioma viability, CellTiter-Glo ATP luminescence
# [22] = SU-DIPG-XXV glioma cell viability, MIPE5.0 library, qHTS (AID 1347068; cut-off not given, nearly all actives have IC50 up to about 30 µM;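 also: cells exposed to compound for 48 hours before viability readout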)
# [23] = growth inhibition of DIPG glioma cells, dose response, cell-based, SU-DIPG-XIII, MIPE4.0, CellTiter-Glo, qHTS (AID 1347061; cut-off not given, nearly all actives have AC50 up to about 37 µM;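 also: cells exposed to compound for 48 hours before readout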); details: SU-DIPG-XIII viability, CellTiter-Glo ATP luminescence
# [24] = growth inhibition of DIPG glioma cells, dose response, cell-based, SU-DIPG-IV, MIPE4.0, CellTiter-Glo, qHTS (AID 1347063; cut-off not given, nearly all actives have AC50 up to about 30 µM;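 also: compound exposure lasted 48 hours before the viability readout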); details: SU-DIPG-IV viability, CellTiter-Glo ATP luminescence
# [25] = SU-DIPG-VI glioma cell viability, MIPE4.0 library, CellTiter-Glo luminescence, qHTS (AID 1347066; cut-off not given, nearly all actives have AC50 up to about 30 µM;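 also: cells exposed to compound for 48 hours before readout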); details: CellTiter-Glo ATP luminescence
# [26] = molecular target: NAD(+) hydrolase SARM1 (Homo sapiens) (UniProt Q6SZW1); assay: SARM1 TIR NADase inhibitors, cell lysate, NAD-Glo luminescence (AID 1508614;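 active = compound whose remaining NAD level is above about 45 nM, limit read from the data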;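 also: higher remaining NAD means stronger inhibition of SARM1 NADase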); details: SAM-TIR HEK293T lysate NADase, at 1 µM, stronger effect = higher value
# NAD(+) hydrolase SARM1 (Homo sapiens), sequence (Q6SZW1 whole entry, looked up): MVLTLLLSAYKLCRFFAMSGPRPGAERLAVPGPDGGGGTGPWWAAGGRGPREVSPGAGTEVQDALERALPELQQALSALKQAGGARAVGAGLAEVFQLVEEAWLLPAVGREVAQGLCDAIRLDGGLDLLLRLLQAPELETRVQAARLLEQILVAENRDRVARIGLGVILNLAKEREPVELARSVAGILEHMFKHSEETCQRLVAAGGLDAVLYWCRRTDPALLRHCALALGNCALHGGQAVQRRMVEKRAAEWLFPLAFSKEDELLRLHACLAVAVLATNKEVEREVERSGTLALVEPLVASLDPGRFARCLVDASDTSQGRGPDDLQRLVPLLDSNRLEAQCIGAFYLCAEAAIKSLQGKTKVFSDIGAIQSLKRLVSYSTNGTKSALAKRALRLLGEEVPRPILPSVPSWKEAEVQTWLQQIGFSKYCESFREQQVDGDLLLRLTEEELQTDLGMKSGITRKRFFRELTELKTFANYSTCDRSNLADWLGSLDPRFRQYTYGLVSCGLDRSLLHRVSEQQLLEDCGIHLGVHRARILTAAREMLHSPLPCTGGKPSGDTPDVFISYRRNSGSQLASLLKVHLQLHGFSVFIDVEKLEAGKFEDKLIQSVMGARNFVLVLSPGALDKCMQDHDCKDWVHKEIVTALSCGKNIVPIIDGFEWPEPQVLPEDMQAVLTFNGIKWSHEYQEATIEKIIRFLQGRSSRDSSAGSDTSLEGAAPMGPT
# [27] = viability rescue of complex I mutant cybrids, primary screen, cell-based, galactose medium, ATP luminescence (AID 1645843;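 active = z-score of at least 1.8 in each of two replicates, scored against plate mean and spread of sample wells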;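 also: positive z means more ATP and so rescue of galactose-driven cybrid death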); details: complex I mutant cybrid cells, 72 h, stronger effect = higher value
# [28] = measured here: relative caspase fold change +Dox/-Dox
# [29] = measured here: total cells with miR-34 induction, stronger effect = lower value
# [30] = measured here: total cells without miR-34 induction
# [31] = MELAS cybrid survival, CellTiter-Glo 48 h, stronger effect = higher value
# [32] = Rieske KO mouse fibroblast survival, CellTiter-Glo 72 h
structure (smiles),measurement,setting,value
CC(C)N1C(=O)c2ccccc2NS1(=O)=O,inhibition,[1],-1.1% (inactive)
same,activity remaining,[2],106% (inactive)
same,luciferase signal,[3],92 AU (inactive)
CCCC(C)C1(CC)C(=O)NC(=O)NC1=O (stereo not drawn),inhibition,[4],8.8%
same,score,[5],1.08
same,rescue above control,[6],-0.14
same,cytochrome c release ratio,[7],0.79
same,inhibition of aggregation,[8],-14.3%
same,glutamate uptake change,[9],8.51%
same,inclusion score,[10],2
same,aggregation suppression score,[11],0.96
same,parasite load remaining,[12],22.1% (inactive)
same,viability,[12],103%
same,inhibition,[1],-1.31% (inactive)
same,activity remaining,[2],95.4% (inactive)
same,fold change,[13]; stronger effect = lower value,0.918 (inactive)
same,fold change,[13]; [28],2.52
same,cell count,[13]; [29],11200
same,cell count,[13]; [30],12200
same,z-score,[14]; [31],0.13 (inactive)
same,z-score,[14]; [32],-0.121
same,luciferase signal,[3],60 AU (inactive)
Cc1cc2c(C(C)C)c(O)c(O)c(C=O)c2c(O)c1-c1c(C)cc2c(C(C)C)c(O)c(O)c(C=O)c2c1O,inhibition,[4],60.9%
same,aggregation ratio,[15],0.119
same,EC50,[16],57 µM
same,inhibition,[16],68% (active)
same,score,[5],1.78
same,rescue above control,[6],0
same,cytochrome c release ratio,[7],0.19
same,inhibition of aggregation,[8],19.1%
same,glutamate uptake change,[9],-53.4%
same,inclusion score,[10],0
same,aggregation suppression score,[11],0.368
same,inhibition,[1],14.1% (inactive) and -10.8% (inactive)
same,activity remaining,[2],96.1% (inactive) and 125% (inactive)
same,z-score,[14]; [31],-0.449 (inactive) and -0.0386 (inactive)
same,z-score,[14]; [32],-0.0272 and 0.0258
COc1c2c(c(CC=C(C)C)c3oc(=O)c(-c4ccc(O)cc4)c(O)c13)OC(C)(C)C=C2,inhibition,[1],-5.17% (inactive)
same,activity remaining,[2],104% (inactive)
same,luciferase signal,[3],60 AU (inactive)
CC[C@@]1(O)C[C@H](O[C@H]2C[C@H](N(C)C)[C@H](O)[C@H](C)O2)c2c(cc3c(c2O)C(=O)c2c(O)cccc2C3=O)[C@H]1C(=O)OC,inhibition,[4],61.1%
same,score,[5],0.65
same,rescue above control,[6],1.11
same,cytochrome c release ratio,[7],3.13
same,inhibition of aggregation,[8],90.8%
same,glutamate uptake change,[9],-25.9%
same,aggregation suppression score,[11],0.115
same,parasite load remaining,[12],0.915% (inactive)
same,viability,[12],15.1%
same,inhibition,[1],-8.44% (inactive)
same,activity remaining,[2],107% (inactive)
same,luciferase signal,[3],5360 AU (active)
CC(=O)Oc1ccc(Cl)c2cccnc12,inhibition,[4],11.4%
same,score,[5],0.08
same,rescue above control,[6],7.46
same,cytochrome c release ratio,[7],1.44
same,inhibition of aggregation,[8],87.2%
same,normalised LDH release,[17],1.08
same,glutamate uptake change,[9],14.2%
same,aggregation suppression score,[11],0.0401
same,parasite load remaining,[12],-5% (inactive)
same,viability,[12],65.2%
same,inhibition,[1],-4.5% (inactive)
same,activity remaining,[2],124% (inactive)
OCC(O)Cc1ccc2c(c1)OCO2 (stereo not drawn),inhibition,[1],11.1% (inactive)
same,activity remaining,[2],123% (inactive)
same,luciferase signal,[3],16 AU (inactive)
CC(C)[C@]12O[C@H]1[C@@H]1O[C@@]13[C@@]1(C)CCC4=C(COC4=O)[C@@H]1C[C@@H]1O[C@@]13C2=O,inhibition,[1],3.27% (inactive)
same,AC50,[18],0.295 µM (active)
same,AC50,[19],0.263 µM (active)
same,AC50,[20],0.372 µM (active)
same,AC50,[21],0.132 µM (active)
same,IC50,[22],0.372 µM (active)
N#C[C@H](O[C@@H]1O[C@H](CO[C@@H]2O[C@H](CO)[C@@H](O)[C@H](O)[C@H]2O)[C@@H](O)[C@H](O)[C@H]1O)c1ccccc1,inhibition,[1],-14.3% (inactive)
same,AC50,[23],23.5 µM (active)
same,AC50,[24],8.33 µM (active)
same,AC50,[25],20.9 µM (active)
same,luciferase signal,[3],56 AU (inactive)
COc1ccc(C(=O)O[C@H]2CC[C@@]3(C)[C@@H]4CC[C@H]5[C@]6(O)C[C@H](O)[C@@]7(O)[C@@H](CN8C[C@@H](C)CC[C@H]8[C@@]7(C)O)[C@]6(O)C[C@@]53O[C@]24O)cc1OC,inhibition,[1],9.47% (inactive)
same,fold change,[13]; stronger effect = lower value,0.935 (inactive)
same,fold change,[13]; [28],1.54
same,cell count,[13]; [29],6050
same,cell count,[13]; [30],6480
CC(=O)O[C@@H]1CC2C(C)(C)[C@H](O)C=C[C@]2(C)C2CC[C@]3(C)C(=CC(=O)O[C@H]3c3ccoc3)[C@@]21C (stereo partly drawn),inhibition,[1],-4.71% (inactive)
same,activity remaining,[2],105% (inactive)
same,luciferase signal,[3],120 AU (inactive)
C#C[C@]1(O)CC[C@H]2[C@@H]3CCC4=CC(=O)CC[C@]4(C)[C@H]3CC[C@@]21C,parasite load remaining,[12],27.4% (inactive) and 14.2% (inactive)
same,viability,[12],48.6% and 66.5%
same,inhibition,[1],7.17% (inactive)
same,fold change,[13]; stronger effect = lower value,0.927 (inactive) and 0.887 (inactive)
same,fold change,[13]; [28],1.32 and 1.63
same,cell count,[13]; [29],8580 and 9180
same,cell count,[13]; [30],9250 and 10300
same,z-score,[14]; [31],-0.171 (inactive) and 0.217 (inactive)
same,z-score,[14]; [32],-0.0237 and 0.861
same,remaining NAD,[26],10 nM (inactive)
same,luciferase signal,[3],68 AU (inactive)
same,z-score,[27],0.355 (inactive)

# Reference: PubChem BioAssay
